We go through 7 compounds from PubChem BioAssay (NCATS).

Results filed as inconclusive are left out. Active and inactive are the calls of the source. Unless noted, calls come from the whole dose curve; as a rule, active = well fitted curve in the direction sought with a large enough effect; inconclusive = small, poorly fitted or top-dose-only effect, or another doubt; inactive = no such curve, though single readings can be large; an effect the other way counts as inactive or inconclusive.

Assay [1] is described as follows: HepG2 viability counterscreen (readout 2: ATP content) against the NCATS DSHEA and TCM libraries (AID 1794840). Note: 0% is about no effect. In outline:
(§1)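 HepG2 cells, 1,000/well, attached ~4 h, then exposed ~24 h at 37C to substances. Protease activity read by fluorescence of 25 uM GF-AFC (Ex/Em 380/510 nm) after 30 min; ATP then by CellTiter-Glo luminescence.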

Assay [2] can be described thus: HepG2 viability counterscreen (readout 1: protease activity) against the NCATS DSHEA and TCM libraries (AID 1794841).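 Note: cells exposed to compounds for about 24 h before the protease read; 0% is about no effect.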 The method, boiled down:
as §1
(The purpose of a counterscreen is to sort out artefacts and off-target activity.)

Assay [3] has as its target Glutathione peroxidase 1 (Homo sapiens) (UniProt P07203). Nature of the assay: Primary qHTS Assay for Inhibitors of Recombinant Selenoprotein Glutathione Peroxidase 1 (GPX1) (AID 1845191). For activity, negative = inhibition: % is set by controls: 0 for no effect and ±100 for the full control effect. Note: nearly all actives have a fitted effect of over 65% in size. In outline: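 10 nM GPX1 + cpd, 30 min RT; start w/ 1 mM GSH, 0.5 mM cumene hydroperoxide, 0.5 mM NADPH, 100 nM GR, 0.01% BSA; buffer 50 mM Tris-HCl pH 7.5, 2 mM EDTA, 150 mM NaCl; Fl 340/450, 0 & 15 min.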

The target in assay [4] is Phospholipid hydroperoxide glutathione peroxidase GPX4 (Homo sapiens) (UniProt P36969). Nature of the assay: Primary qHTS Assay for Inhibitors of Recombinant Selenoprotein Glutathione Peroxidase 4 (GPX4) (AID 1845192). Note: nearly all actives have a fitted effect of over 65% in size. In outline: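 NADPH consumption, followed by fluorescence at 340/450 nm between 0 and 15 min, reports GPX4 activity via coupled glutathione reductase (100 nM). Enzyme 200 nM was pre-exposed to compound 30 min; 0.5 mM cumene hydroperoxide and 1 mM GSH served as substrates.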
A general note: qHTS replaces the single test concentration by a dilution series.

Assay [5] deals with Cytochrome P450 3A4 (Homo sapiens) (UniProt P08684). Nature of the assay: qHTS for inhibitors of CYP3A4 against the NCATS DSHEA and TCM libraries (AID 1919971).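 Note: % is set by controls: 0 for no effect and ±100 for the full control effect; inhibition lowers luminescence from luciferin made by CYP3A4.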 In outline:
(§2)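 Light output from converted D-luciferin reports remaining CYP activity. Compounds preincubate with enzyme and substrate for 15 min; NADPH regeneration (1x final) runs the reaction for 30-45 min.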

The target of assay [6] is Cytochrome P450 2D6 (Homo sapiens) (UniProt P10635). Nature of the assay: qHTS for inhibitors of CYP2D6 against the NCATS DSHEA and TCM libraries (AID 1919972). Note: % is set by controls: 0 for no effect and ±100 for the full control effect. In outline:
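Steps: enzyme plus luciferin substrate dispensed; test substances pinned; 15 min RT; 1x NADPH regenerating solution added, 30–45 min RT protected from light; detection reagent, 30 min RT; luminescence measured. Minus-enzyme wells as background.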

In assay [7] the target is Cytochrome P450 2C19 (Homo sapiens) (UniProt P33261). Nature of the assay: qHTS for inhibitors of CYP2C19 against the NCATS DSHEA and TCM libraries (AID 1919974).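 Note: luminescence from luciferin released by CYP2C19 oxidation of a pro-luciferin substrate; % is set by controls: 0 for no effect and ±100 for the full control effect.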 The method, boiled down: as §2
Assay [8] is described as follows: KB-3-1 P-gp reporter qHTS against the NCATS DSHEA and TCM libraries (AID 1919975). Note: 0% is about no effect. In outline: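 Parental KB-3-1 cells, 500 cells/well, in DMEM with 10% FBS, exposed 72 h at 37 C to compounds in concentration-response. Viability read by CellTiter-Glo luminescence after 30 min at room temperature.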
Assay [9] in a line: qHTS Counterscreen for compound interference against the NCATS DSHEA and TCM libraries (AID 1919978).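 Note: compounds preincubated with 1 µM D-luciferin or buffer before detection reagent; % of control where 0% means no effect.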 Particulars: firefly luciferase detection reagent interference, luminescence. The method, boiled down:
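Firefly luciferase detection reagent was added after compounds (19.5 nM–39.8 uM final) had been incubated 15 min at room temperature with 1 uM D-luciferin or with 100 mM phosphate buffer alone. Luminescence was read after 30 min at room temperature.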

Assay [10] in a line: Dual reporter qHTS for agonist of Pregnane X Receptor (hPXR) against the NCATS DSHEA and TCM libraries: Fluorescence readout (AID 1920058). Note: 0% is about no effect. The method, boiled down:
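Measures viability of the PXR reporter HepG2 line by protease-substrate fluorescence (405/540 nm), taken 1 h after CellTiter-Fluor addition. Substances are tested as concentration series over a ~24 h exposure, with rifampicin as agonist control.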

Assay [11] addresses Nuclear receptor subfamily 1 group I member 2 (Homo sapiens) (UniProt O75469). Nature of the assay: Dual reporter qHTS for antagonist of Pregnane X Receptor (hPXR) against the NCATS DSHEA and TCM libraries: Luminescence Readout (AID 1920060).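 Note: HepG2 cells carrying hPXR luciferase reporter stimulated with rifampicin at 2 µM; 0% is about no effect.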 The method, boiled down:
(§3)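 hPXR-Luc HepG2 cells exposed 24 h at 37 C to compounds with 2 uM rifampicin in antagonist mode; luciferase luminescence measured by ONE-Glo, with CellTiter-Fluor viability read beforehand.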

Assay [12] in a line: Dual reporter qHTS for antagonist of Pregnane X Receptor (hPXR) against the NCATS DSHEA and TCM libraries: Fluorescence Readout (AID 1920061). Note: 0% is about no effect. In outline:
as §3

Assay [13] can be described thus: qHTS drug screen for cell cycle checkpoint inhibitors in PARPi-resistant BRCA-mutant ovarian cancer cell lines. (AID 1963452; calls by dose curve). The following applies: PEO1/OlaR viability, CellTiter-Glo luminescence, 96 h, stronger effect = lower value. The method, boiled down: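 PEO1, PEO4 and PEO1/OlaR ovarian cancer cells, 600 per well, exposed 96 h at 37C to a dilution series. Viability read by CellTiter-Glo luminescence, normalized to DMSO and empty wells; activity summarized as Z-AUC.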

A short description of assay [14]: qHTS profiling for inhibitors of Plasmodium falciparum proliferation (AID 504749).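 Note: 0% = DMSO vehicle and full inhibition = artemisinin control; nearly all actives have a fitted effect of over 60% in size.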 Particulars: P. falciparum in erythrocytes, SYBR Green DNA, 72 h, at 28.7 µM (top of the series). In outline: (§4)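 Three-day growth assay of blood-stage parasites in erythrocytes (0.3% parasitemia, 2.5% hematocrit) at 37 C, 5% CO2, quantified by SYBR Green DNA staining after overnight detergent lysis.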

For another assay, the system named is 3D7. The assay is described as above. Particulars: P. falciparum in erythrocytes, SYBR Green DNA, 72 h; series mostly up to 28.7 µM. The method, boiled down:
as §4

The target in assay [15] is Cytochrome P450 1A2 (Homo sapiens) (UniProt P05177). Nature of the assay: qHTS for inhibitors of CYPIA2 against the NCATS DSHEA and TCM libraries (AID 1919976).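 Note: light from luciferin formed by CYP1A2 from a pro-luciferin substrate; % is set by controls: 0 for no effect and ±100 for the full control effect.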 In outline: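 In this quantitative HTS, inhibition of recombinant human CYP1A2 was measured as loss of luciferin-derived luminescence. Turnover ran 30-45 min at RT after NADPH regeneration solution was added.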

The mark [16] stands for this setting: measured here: PEO1 parental Z-AUC.

Glutathione peroxidase 1 (Homo sapiens), sequence (P07203 whole entry, looked up): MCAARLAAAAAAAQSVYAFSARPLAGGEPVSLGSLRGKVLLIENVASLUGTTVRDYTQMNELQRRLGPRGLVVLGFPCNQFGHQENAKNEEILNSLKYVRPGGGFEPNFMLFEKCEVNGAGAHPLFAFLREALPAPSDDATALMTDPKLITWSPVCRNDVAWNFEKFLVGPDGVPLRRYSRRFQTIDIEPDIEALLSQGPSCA
Phospholipid hydroperoxide glutathione peroxidase GPX4 (Homo sapiens), sequence (P36969 whole entry, looked up): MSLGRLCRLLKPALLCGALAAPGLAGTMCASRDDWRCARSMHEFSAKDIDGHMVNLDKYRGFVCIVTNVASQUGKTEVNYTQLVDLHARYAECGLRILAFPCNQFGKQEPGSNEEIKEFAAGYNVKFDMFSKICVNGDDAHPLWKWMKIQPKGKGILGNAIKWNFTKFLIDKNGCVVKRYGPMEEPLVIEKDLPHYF
Nuclear receptor subfamily 1 group I member 2 (Homo sapiens), sequence (O75469 whole entry, looked up): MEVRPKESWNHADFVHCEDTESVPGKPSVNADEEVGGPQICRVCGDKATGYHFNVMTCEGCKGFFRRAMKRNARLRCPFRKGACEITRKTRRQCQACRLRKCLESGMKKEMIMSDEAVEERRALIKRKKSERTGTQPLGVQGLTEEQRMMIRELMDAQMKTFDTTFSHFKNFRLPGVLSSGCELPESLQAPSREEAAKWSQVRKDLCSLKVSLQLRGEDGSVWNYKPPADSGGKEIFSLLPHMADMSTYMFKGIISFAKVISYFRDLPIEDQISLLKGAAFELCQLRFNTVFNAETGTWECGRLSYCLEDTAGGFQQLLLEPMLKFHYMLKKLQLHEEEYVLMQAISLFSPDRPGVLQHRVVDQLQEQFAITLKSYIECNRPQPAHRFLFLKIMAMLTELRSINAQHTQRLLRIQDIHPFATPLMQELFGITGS
Cytochrome P450 1A2 (Homo sapiens), sequence (P05177 whole entry, looked up): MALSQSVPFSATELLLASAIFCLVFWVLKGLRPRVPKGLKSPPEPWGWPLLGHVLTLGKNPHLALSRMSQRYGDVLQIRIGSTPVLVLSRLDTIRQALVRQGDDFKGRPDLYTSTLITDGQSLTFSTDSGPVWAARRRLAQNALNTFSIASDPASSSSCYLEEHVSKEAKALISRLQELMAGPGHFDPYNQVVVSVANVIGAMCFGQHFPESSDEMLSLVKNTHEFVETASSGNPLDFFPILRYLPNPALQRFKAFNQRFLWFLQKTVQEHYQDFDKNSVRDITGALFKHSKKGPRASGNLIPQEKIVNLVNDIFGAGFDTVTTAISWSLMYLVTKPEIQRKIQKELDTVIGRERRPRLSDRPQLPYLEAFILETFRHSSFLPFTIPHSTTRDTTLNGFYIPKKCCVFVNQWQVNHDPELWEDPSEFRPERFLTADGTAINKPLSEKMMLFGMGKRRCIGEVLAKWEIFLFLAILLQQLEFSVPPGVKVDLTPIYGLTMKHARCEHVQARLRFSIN
Cytochrome P450 2C19 (Homo sapiens), sequence (P33261 whole entry, looked up): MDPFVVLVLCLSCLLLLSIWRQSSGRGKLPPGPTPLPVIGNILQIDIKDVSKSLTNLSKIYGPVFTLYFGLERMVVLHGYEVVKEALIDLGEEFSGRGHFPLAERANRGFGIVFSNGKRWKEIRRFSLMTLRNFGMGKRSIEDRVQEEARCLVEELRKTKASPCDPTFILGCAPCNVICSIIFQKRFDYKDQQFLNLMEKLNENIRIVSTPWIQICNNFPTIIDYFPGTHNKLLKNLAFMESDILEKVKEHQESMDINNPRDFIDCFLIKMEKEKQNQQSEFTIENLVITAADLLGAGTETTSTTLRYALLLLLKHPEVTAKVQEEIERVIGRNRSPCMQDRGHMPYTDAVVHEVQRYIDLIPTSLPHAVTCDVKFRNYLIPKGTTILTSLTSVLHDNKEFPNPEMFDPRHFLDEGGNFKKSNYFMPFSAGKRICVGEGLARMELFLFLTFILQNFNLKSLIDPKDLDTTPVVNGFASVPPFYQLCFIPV
Cytochrome P450 3A4 (Homo sapiens), sequence (P08684 whole entry, looked up): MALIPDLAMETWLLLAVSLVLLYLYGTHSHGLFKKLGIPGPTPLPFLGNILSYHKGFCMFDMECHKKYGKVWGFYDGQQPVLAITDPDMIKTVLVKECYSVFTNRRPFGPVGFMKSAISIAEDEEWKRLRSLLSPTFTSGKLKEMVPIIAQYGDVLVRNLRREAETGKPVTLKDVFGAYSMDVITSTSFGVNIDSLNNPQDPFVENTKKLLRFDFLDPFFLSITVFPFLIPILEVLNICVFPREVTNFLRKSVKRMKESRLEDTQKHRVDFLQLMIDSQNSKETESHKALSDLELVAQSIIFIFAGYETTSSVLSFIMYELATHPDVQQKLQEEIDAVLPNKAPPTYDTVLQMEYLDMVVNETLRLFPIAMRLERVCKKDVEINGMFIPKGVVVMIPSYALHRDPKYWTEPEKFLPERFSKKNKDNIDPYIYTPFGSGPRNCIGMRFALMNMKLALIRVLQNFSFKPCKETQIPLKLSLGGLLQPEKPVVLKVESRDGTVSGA
Cytochrome P450 2D6 (Homo sapiens), sequence (P10635 whole entry, looked up): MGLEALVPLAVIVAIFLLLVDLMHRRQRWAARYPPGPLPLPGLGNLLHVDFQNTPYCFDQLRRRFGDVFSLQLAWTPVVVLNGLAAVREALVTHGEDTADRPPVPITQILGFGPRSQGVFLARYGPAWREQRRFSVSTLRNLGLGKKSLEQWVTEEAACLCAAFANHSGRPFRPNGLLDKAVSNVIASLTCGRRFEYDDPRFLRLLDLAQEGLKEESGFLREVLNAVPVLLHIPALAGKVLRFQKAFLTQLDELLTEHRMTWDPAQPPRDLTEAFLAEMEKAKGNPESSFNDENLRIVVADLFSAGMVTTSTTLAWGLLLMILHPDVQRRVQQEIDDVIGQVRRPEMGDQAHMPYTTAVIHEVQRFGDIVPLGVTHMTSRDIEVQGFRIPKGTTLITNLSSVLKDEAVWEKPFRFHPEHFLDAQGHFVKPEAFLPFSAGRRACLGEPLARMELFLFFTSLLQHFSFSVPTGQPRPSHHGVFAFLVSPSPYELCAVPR

As to `COC1=C(OC)C(=O)C(C/C=C(\C)CC/C=C(\C)CC/C=C(\C)CC/C=C(\C)CC/C=C(\C)CC/C=C(\C)CC/C=C(\C)CC/C=C(\C)CC/C=C(\C)CCC=C(C)C)=C(C)C1=O`, the result in assay [1], in [2], in assay [5], in assay [6], in assay [8] and in [10] was inactive. Moreover, the call in assay [11] and in assay [12] was inactive. In addition, the Potency result (in assay [3]; in assay [4]; in [7]; with 3D7) was “inactive” throughout. In addition, the max response in assay [9] was 5.89% (inactive). Moreover, the values for the Z-AUC in assay [13], in [13] (setting [16]) and in assay [13] (measured here: PEO4 Z-AUC) were -0.238 (inactive), -0.0279 and 0.209, respectively. The activity, negative = inhibition is -2.4% (inactive) in [14] (parasite line A) and 5.89% (inactive) in [14] (parasite line B).

Take `CC[C@H](CC[C@@H](C)[C@H]1CC[C@H]2[C@@H]3CC=C4C[C@@H](O)CC[C@]4(C)[C@H]3CC[C@]12C)C(C)C`: the outcome in assay [1], in [2], in assay [8], in assay [10], in assay [11] and in assay [12] was inactive. Further, the Potency entry in assay [3] and in [4] was “inactive” in each case. Also, in [9], the max response is -1.45% (inactive). Also, the values for the Z-AUC in [13], in assay [13] (setting [16]) and in assay [13] (measured here: PEO4 Z-AUC) were 0.987 (inactive), 0.643 and 0.776, respectively.

On to `CCCC(=O)Nc1c(I)cc(I)c(CC(CC)C(=O)O)c1I` (stereo unspecified), for which the Potency entry in assay [3] and in [4] was “inactive” throughout.

`CC(C)[C@@H](C)/C=C/[C@@H](C)[C@H]1CC[C@H]2/C(=C/C=C3\C[C@@H](O)CC[C@@H]3C)CCC[C@]12C`: in [3], the Potency entry is “inactive”.

Take `CC/C=C\C/C=C\C/C=C\C/C=C\C/C=C\CCCC(=O)O`: the outcome in assay [1], in [2], in assay [5], in assay [6], in assay [8] and in assay [10] was inactive. The result in assay [11] and in assay [12] was inactive. Moreover, the Potency result (in [3]; in assay [7]; in assay [15]; in the assay with 3D7) was “inactive” throughout. In addition, in assay [9], the max response is 0.593% (inactive). The activity, negative = inhibition in assay [14] (parasite line A) was -4.56% (inactive); in assay [14] (parasite line B) it was -6.54% (inactive).

Take `CC/C=C\C/C=C\C/C=C\CCCCCCCC(=O)O`: the call in assay [1], in assay [2], in [8], in assay [10], in assay [11] and in assay [12] was inactive. Besides, the Potency entry (in [15]; with 3D7) was “inactive” in each case. The max response in assay [9] was -1.87% (inactive). Besides, the activity, negative = inhibition in assay [14] (parasite line A) is -1.47% (inactive); in assay [14] (parasite line B), -1.74% (inactive).

As for `CN(C)CCC(O)(c1ccccc1)c1ccccc1Cl` (stereo unspecified), the Potency result in [3] and in [4] was “inactive” in each case.
